In PubChem BioAssay (EPA / NIEHS):
The source made the active and inactive calls. The calls were made as follows: active = hit-call score of the fitted dose curve at least 0.9, where 1 is the maximum; inactive = score below 0.9.

Legend:
[1] = ATG_GLI_CIS: Attagene CIS-FACTORIAL HepG2 Assay for human Zinc Finger Protein GLI1 (AID 2282945); settings: HepG2, Attagene cis-factorial reporter mRNA, GLI element; actives raise or lower the signal
In short: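 HepG2 cells transiently transfected with cis-promoter multiplexed reporter units report endogenous transcription factor activity. After 24 h chemical exposure, reporter mRNA was quantified by RT-PCR, 6-FAM labelling, HpaI digestion and capillary electrophoresis, with bidirectional fitting against DMSO.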

[2] = biological target: Bile acid receptor (Homo sapiens) (UniProt Q96RI1); assay: ATG_IR1_CIS: Attagene CIS-FACTORIAL HepG2 Assay for human Nuclear Receptor Subfamily 1 Group H Member 4 (NR1H4), IR1 submotif (AID 2282946); settings: IR1 reporter transcription, actives raise or lower the signal
In short: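 Transient MRTU transfection, HepG2; 24 h dosing; RNA → RT-PCR → 6-FAM primer extension → HpaI digest → capillary electrophoresis fluorescence. Gain/loss of signal fitted relative to DMSO.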

[3] = ATG_GRE_CIS: Attagene CIS-FACTORIAL HepG2 Assay for human Glucocorticoid Response Elements (GRE) (AID 2282947); settings: HepG2 GRE cis-reporter, Attagene multiplex mRNA; actives raise or lower the signal
In short: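 HepG2 cells transiently transfected with multiple cis-promoter reporter units measure endogenous TF activity; 24 h compound exposure. Reporter mRNA quantified by RT-PCR, FAM labelling, HpaI digestion and capillary electrophoresis; bidirectional fit vs DMSO baseline.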

[4] = ATG_ISRE_CIS: Attagene CIS-FACTORIAL HepG2 Assay for human Interferon Regulatory Factor 1 (IRF1) binding to an Interferon-Stimulated Response Element (ISRE) (AID 2282948); settings: HepG2 ISRE cis-reporter (Attagene), mRNA transcription readout; actives raise or lower the signal
In short: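 Transfected HepG2 (multiple reporter transcription units, cis elements) dosed 24 h. RNA → oligo(dT) RT → PCR → 6-FAM primer extension → HpaI → CE. DMSO = negative control/baseline.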

[5] = ATG_M_32_CIS: Attagene CIS-FACTORIAL HepG2 Assay for M32 Transcription Factor (Internal Marker) (AID 2282949); settings: HepG2 Attagene cis-factorial M32 reporter, mRNA; actives raise or lower the signal;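 also: background control marker of the multiplexed CIS panel rather than a real target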
In short: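 Following 24 h chemical exposure of HepG2 cells transiently expressing cis-promoter reporter constructs, reporter transcript levels were determined by RT-PCR with fluorescent labelling and capillary electrophoresis, then fitted bidirectionally against DMSO.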

[6] = ATG_M_06_CIS: Attagene CIS-FACTORIAL HepG2 Assay for M06 Transcription Factor (Internal Marker) (AID 2282950); settings: HepG2 Attagene CIS-FACTORIAL M06 internal marker reporter; actives raise or lower the signal
In short: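 Measured 24 h post-dosing in transiently transfected HepG2 cells, this internal-marker endpoint reports reporter mRNA via RT-PCR with fluorescent primer extension and capillary electrophoresis. DMSO served as negative control and baseline for bidirectional fitting.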

[7] = biological target: Hypoxia-inducible factor 1-alpha (Homo sapiens) (UniProt Q16665); assay: ATG_HIF1a_CIS: Attagene CIS-FACTORIAL HepG2 Assay for human Hypoxia Inducible Factor 1 (HIF1A) (AID 2282951); settings: HepG2 Attagene cis-factorial HIF1a reporter transcription; actives raise or lower the signal
In short: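 RT-PCR/capillary electrophoresis fluorescence readout of reporter transcripts from endogenous-TF-driven cis elements in transfected HepG2 cells, 24 h exposure; activity fitted in both directions against DMSO controls.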

[8] = biological target: Hepatocyte nuclear factor 6 (Homo sapiens) (UniProt Q9UBC0); assay: ATG_HNF6_CIS: Attagene CIS-FACTORIAL HepG2 Assay for human Hepatocyte Nuclear Factor 6 (HNF6) (AID 2282952); settings: HepG2 Attagene cis-factorial HNF6 reporter transcription; actives raise or lower the signal
In short: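 Multiplexed mRNA reporter assay in transfected HepG2; 24 h dosing; RT-PCR plus capillary electrophoresis fluorescence; DMSO-referenced bidirectional curve fitting.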

[9] = biological target: Heat shock factor protein 1 (Homo sapiens) (UniProt Q00613); assay: ATG_HSE_CIS: Attagene CIS-FACTORIAL HepG2 Assay for human Heat Shock Transcription Factor 1 (HSE) (AID 2282953); settings: HepG2 HSE cis-reporter, Attagene RNA transcription; actives raise or lower the signal
In short: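 Reporter mRNA induction in HepG2 is measured 24 h after dosing, using transiently transfected multiplexed cis-regulated reporter units. Signal comes from capillary electrophoresis of labelled RT-PCR products, with DMSO as negative control.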

[10] = ATG_MRE_CIS: Attagene CIS-FACTORIAL HepG2 Assay for human Metal Responsive Element (MRE) (AID 2282954); settings: HepG2 MRE cis-reporter transcription, Attagene multiplex; actives raise or lower the signal
In short: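 HepG2 cells transiently transfected with multiple cis-element reporter units measure endogenous MTF1-driven transcription. After 24 h compound exposure, reporter mRNA is quantified by RT-PCR with 6-FAM labelling, HpaI digestion and capillary electrophoresis; bidirectional fits versus DMSO.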

[11] = ATG_PBREM_CIS: Attagene CIS-FACTORIAL HepG2 Assay for human Phenobarbital-responsive Enhancer Module (PBREM) (AID 2282955); settings: HepG2 PBREM cis-reporter, Attagene multiplexed transcription; actives raise or lower the signal
In short: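 Reporter mRNA read by RT-PCR, 6-FAM primer extension, HpaI digestion and capillary electrophoresis. Transfected HepG2 cells, 24 h compound exposure. Gain or loss of signal fitted bidirectionally relative to DMSO baseline.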

[12] = biological target: Paired box protein Pax-6 (Homo sapiens) (UniProt P26367); assay: ATG_Pax6_CIS: Attagene CIS-FACTORIAL HepG2 Assay for human Paired Box 6 (PAX6) (AID 2282956); settings: HepG2 CIS-FACTORIAL PAX6 reporter transcription, RNA readout; actives raise or lower the signal
In short: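 Transient MRTU transfection of HepG2 → compound exposure 24 h → TriZol RNA, oligo(dT) RT → PCR, 6-FAM primer extension, HpaI cut → capillary electrophoresis; activity fitted both directions against DMSO.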

[13] = ATG_PXRE_CIS: Attagene CIS-FACTORIAL HepG2 Assay for human Pregnane X Receptor Element (PXRE) (AID 2282957); settings: HepG2 Attagene CIS-FACTORIAL PXRE reporter, mRNA; actives raise or lower the signal
In short: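 Cells: HepG2, transiently transfected reporter units under cis promoter control. Exposure: 24 h. Detection: reporter mRNA via RT-PCR/CE fluorescence; bidirectional fitting, DMSO-referenced.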

[14] = ATG_PPRE_CIS: Attagene CIS-FACTORIAL HepG2 Assay for human Peroxisome Proliferator-activated Response Element (PPRE) (AID 2282958); settings: HepG2 PPRE cis-element reporter, Attagene transcription factor profiling; actives raise or lower the signal
In short: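 Read-out: fluorescent reporter mRNA fragments resolved by capillary electrophoresis after RT-PCR. HepG2 cells carried transiently transfected PPRE-driven cis reporter constructs and were dosed for 24 h; gain or loss of signal fitted relative to DMSO.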

[15] = ATG_RORE_CIS: Attagene CIS-FACTORIAL HepG2 Assay for human RAR-related Orphan Receptor Element (RORE) (AID 2282959); settings: HepG2 Attagene cis-factorial RORE reporter, mRNA; actives raise or lower the signal
In short: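 Readout: fluorescent reporter mRNA by RT-PCR plus capillary electrophoresis, 24 h after dosing transfected HepG2 cells. Endogenous transcription factor activity on a cis promoter element is measured. Gain or loss of signal fitted against DMSO.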

[16] = ATG_Sox_CIS: Attagene CIS-FACTORIAL HepG2 Assay for human SRY-box transcription factor (SOX) (AID 2282960); settings: HepG2 Attagene cis-factorial SOX reporter, mRNA; actives raise or lower the signal
In short: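 Read-out: fluorescent RT-PCR products of SOX1-linked reporter transcripts resolved by capillary electrophoresis, fitted bidirectionally against DMSO. Transiently transfected HepG2 cells, 24 h after chemical exposure, endogenous transcription factor activity.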

[17] = biological target: Transcription factor Sp1 (Homo sapiens) (UniProt P08047); assay: ATG_Sp1_CIS: Attagene CIS-FACTORIAL HepG2 Assay for human Specificity Protein 1 (Sp1) (AID 2282961); settings: HepG2 Sp1 cis-reporter transcription, actives raise or lower the signal
In short: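 Read-out: fluorescence of 6-FAM-labeled, HpaI-digested RT-PCR products separated by capillary electrophoresis. HepG2 cells carried transfected cis-element reporter units and were exposed to chemicals for 24 h; gain or loss of signal fitted relative to DMSO.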

[18] = ATG_SREBP_CIS: Attagene CIS-FACTORIAL HepG2 Assay for human Sterol Regulatory Element Binding (SREBP) (AID 2282962); settings: HepG2 Attagene cis-factorial SREBP reporter, mRNA; actives raise or lower the signal
In short: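 Transfected HepG2 (cis-regulated reporter library, endogenous TFs) → compound 24 h → total RNA → oligo(dT) RT → reporter-specific PCR → FAM primer extension, HpaI cut → CE fluorescence. Fit bidirectional vs DMSO.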

[19] = biological target: Signal transducer and activator of transcription 3 (Homo sapiens) (UniProt P40763); assay: ATG_STAT3_CIS: Attagene CIS-FACTORIAL HepG2 Assay for human Signal Transducer and Activator of Transcription 3 (STAT3) (AID 2282963); settings: HepG2, Attagene cis-factorial STAT3 reporter transcription; actives raise or lower the signal
In short: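 HepG2 cells transiently transfected with cis-element-driven multiple reporter transcription units; after 24 h chemical exposure, reporter mRNA measured by RT-PCR, 6-FAM primer-extension labelling, HpaI digestion and capillary electrophoresis. Bidirectional fitting versus DMSO baseline.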

[20] = ATG_TA_CIS: Attagene CIS-FACTORIAL HepG2 Assay for human TA Basal Promoter (AID 2282964); settings: HepG2 Attagene CIS-factorial TA basal promoter reporter; actives raise or lower the signal
In short: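 Cis-factorial format in HepG2: reporters report endogenous factors, not chimeric Gal4 fusions. After 24 h treatment, reporter transcripts were measured by RT-PCR-capillary electrophoresis fluorescence, analysed bidirectionally versus DMSO.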

Measured: AC50

Sequence of Hypoxia-inducible factor 1-alpha (Homo sapiens) (Q16665 whole entry, looked up): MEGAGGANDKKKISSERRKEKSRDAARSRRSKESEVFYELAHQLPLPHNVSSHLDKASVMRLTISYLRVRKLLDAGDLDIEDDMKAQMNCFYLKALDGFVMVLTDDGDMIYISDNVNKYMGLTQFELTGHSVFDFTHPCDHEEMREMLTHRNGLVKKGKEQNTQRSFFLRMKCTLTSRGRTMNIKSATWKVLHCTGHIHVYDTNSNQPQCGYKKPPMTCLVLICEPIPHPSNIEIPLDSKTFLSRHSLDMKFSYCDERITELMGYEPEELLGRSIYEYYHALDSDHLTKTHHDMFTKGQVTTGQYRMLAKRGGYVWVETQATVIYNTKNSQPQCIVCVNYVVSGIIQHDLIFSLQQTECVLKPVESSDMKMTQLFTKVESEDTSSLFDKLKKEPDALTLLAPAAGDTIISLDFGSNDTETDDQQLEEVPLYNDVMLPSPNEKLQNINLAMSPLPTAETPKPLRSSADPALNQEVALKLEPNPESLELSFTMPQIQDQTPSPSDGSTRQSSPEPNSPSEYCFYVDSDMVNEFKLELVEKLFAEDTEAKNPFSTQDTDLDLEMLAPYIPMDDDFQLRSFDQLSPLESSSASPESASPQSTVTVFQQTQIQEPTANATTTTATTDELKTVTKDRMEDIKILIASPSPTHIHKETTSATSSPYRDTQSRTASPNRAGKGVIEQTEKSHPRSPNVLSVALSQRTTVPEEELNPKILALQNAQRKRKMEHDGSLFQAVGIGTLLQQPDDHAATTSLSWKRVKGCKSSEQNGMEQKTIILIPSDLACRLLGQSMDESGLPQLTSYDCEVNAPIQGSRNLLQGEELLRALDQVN
Sequence of Transcription factor Sp1 (Homo sapiens) (P08047 whole entry, looked up): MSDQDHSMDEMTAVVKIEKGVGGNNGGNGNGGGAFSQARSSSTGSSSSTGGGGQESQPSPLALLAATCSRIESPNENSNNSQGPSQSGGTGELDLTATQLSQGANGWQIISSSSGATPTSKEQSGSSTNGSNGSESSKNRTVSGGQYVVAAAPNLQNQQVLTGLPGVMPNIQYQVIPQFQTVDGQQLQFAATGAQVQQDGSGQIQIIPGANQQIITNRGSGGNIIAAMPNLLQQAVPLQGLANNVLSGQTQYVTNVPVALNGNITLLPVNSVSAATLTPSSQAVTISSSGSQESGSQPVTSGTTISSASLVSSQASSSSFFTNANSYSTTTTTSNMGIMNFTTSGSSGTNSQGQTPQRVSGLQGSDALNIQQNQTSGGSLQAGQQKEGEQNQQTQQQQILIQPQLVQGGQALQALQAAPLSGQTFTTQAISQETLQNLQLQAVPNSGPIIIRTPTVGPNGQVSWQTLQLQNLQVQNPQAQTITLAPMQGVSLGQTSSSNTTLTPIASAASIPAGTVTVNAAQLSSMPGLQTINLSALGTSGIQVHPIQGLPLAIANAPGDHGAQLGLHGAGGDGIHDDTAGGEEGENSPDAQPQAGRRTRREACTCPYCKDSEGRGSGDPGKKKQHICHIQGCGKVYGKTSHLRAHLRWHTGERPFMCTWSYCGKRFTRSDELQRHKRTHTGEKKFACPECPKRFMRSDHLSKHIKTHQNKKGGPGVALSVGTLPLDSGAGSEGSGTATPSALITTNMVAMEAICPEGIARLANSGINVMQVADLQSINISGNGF
Sequence of Paired box protein Pax-6 (Homo sapiens) (P26367 whole entry, looked up): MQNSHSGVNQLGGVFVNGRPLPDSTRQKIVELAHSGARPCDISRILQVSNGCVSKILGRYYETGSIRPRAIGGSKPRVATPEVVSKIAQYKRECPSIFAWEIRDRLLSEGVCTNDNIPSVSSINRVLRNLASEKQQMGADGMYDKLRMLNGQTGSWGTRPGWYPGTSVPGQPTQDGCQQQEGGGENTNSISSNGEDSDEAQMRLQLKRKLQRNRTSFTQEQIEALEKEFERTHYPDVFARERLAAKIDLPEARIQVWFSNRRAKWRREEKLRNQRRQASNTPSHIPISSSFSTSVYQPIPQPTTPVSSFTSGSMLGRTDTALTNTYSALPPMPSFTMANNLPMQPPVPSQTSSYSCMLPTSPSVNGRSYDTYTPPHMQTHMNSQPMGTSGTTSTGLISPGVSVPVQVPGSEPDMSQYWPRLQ
Sequence of Bile acid receptor (Homo sapiens) (Q96RI1 whole entry, looked up): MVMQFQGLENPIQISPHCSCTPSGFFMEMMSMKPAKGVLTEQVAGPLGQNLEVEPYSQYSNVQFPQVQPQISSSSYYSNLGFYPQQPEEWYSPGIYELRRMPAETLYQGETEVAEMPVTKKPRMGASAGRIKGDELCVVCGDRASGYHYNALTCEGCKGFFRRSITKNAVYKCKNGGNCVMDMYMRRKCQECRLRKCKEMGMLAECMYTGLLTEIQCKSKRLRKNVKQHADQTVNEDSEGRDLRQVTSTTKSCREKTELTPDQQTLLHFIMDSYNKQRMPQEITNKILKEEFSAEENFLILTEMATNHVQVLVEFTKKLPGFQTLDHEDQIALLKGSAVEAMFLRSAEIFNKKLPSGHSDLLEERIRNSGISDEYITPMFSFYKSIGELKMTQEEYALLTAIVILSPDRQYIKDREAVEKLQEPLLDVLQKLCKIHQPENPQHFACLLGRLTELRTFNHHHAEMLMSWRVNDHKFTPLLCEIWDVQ
Sequence of Hepatocyte nuclear factor 6 (Homo sapiens) (Q9UBC0 whole entry, looked up): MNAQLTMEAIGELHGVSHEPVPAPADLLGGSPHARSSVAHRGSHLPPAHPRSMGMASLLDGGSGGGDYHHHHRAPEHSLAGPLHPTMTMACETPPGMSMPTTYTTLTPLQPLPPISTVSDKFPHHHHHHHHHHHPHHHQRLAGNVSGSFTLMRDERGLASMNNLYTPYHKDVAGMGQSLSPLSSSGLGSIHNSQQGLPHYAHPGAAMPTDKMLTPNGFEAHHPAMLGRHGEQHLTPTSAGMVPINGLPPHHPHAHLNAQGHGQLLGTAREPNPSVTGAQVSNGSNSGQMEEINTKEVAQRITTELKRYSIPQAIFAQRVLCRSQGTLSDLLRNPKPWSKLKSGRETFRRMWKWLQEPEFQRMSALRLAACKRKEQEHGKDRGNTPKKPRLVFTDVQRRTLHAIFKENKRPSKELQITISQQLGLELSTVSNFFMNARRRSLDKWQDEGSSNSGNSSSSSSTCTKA
Sequence of Heat shock factor protein 1 (Homo sapiens) (Q00613 whole entry, looked up): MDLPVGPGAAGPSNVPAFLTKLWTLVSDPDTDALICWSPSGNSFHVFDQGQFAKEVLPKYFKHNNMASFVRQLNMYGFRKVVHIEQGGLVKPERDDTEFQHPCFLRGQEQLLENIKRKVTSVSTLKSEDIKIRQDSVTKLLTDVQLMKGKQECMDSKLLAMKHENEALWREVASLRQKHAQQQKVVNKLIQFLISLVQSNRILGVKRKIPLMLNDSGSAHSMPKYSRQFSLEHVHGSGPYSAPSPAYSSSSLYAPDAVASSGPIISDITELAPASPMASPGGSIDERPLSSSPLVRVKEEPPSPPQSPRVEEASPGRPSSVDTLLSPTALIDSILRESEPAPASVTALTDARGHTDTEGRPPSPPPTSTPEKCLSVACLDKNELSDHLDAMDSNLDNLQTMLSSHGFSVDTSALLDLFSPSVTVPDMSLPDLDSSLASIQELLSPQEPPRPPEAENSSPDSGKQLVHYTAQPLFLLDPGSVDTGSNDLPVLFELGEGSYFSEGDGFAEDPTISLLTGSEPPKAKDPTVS
Sequence of Signal transducer and activator of transcription 3 (Homo sapiens) (P40763 whole entry, looked up): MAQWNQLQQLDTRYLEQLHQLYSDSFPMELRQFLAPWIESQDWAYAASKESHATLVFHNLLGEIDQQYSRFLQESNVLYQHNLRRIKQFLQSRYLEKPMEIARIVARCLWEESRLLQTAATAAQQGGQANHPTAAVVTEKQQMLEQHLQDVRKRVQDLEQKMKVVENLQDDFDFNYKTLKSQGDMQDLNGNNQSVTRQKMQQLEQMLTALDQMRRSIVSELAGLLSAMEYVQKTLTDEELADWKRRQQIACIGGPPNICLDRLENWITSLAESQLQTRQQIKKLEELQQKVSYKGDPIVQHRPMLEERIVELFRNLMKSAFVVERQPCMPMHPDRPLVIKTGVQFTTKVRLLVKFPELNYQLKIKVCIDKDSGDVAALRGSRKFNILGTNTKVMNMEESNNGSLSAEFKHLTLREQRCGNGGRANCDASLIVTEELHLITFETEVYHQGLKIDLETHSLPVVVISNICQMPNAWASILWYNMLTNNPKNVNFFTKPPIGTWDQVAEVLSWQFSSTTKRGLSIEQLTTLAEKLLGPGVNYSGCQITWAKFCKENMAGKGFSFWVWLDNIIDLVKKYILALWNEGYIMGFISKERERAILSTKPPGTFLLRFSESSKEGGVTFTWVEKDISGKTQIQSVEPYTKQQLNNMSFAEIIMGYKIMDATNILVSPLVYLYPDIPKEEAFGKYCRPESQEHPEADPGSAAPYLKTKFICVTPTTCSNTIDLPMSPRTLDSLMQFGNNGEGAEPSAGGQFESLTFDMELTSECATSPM

Nc1cc([N+](=O)[O-])cc(Cl)c1O
active: [13] 5.15 µM
not listed: [20]
inactive: all other assays above

Cc1ccc(S(=O)(=O)C(I)I)cc1
active: [1] 6.16 µM | [2] 42.7 µM | [3] 3.45 µM | [4] 4.8 µM | [8] 33.4 µM | [9] 10.4 µM | [10] 8.81 µM | [12] 14.9 µM | [13] 8.89 µM | [14] 62.5 µM | [17] 9.07 µM | [18] 4.34 µM | [19] 7.8 µM
inactive: [5] | [6] | [7] | [11] | [15] | [16] | [20]

CC(C)OC=O
not listed: [20]
inactive: all other assays above

O=C(O)CCC(F)(F)C(F)(F)C(F)(F)F
inactive: all assays above

C=CC(=O)OCC(F)(F)C(F)(F)C(F)(F)COC(=O)C=C
active: [4] 35.9 µM | [10] 33.2 µM | [12] 50 µM | [16] 29.1 µM | [17] 26.4 µM
inactive: all other assays above

CCOC(=O)CC(=O)C(F)(F)C(F)(F)F
active: [13] 75.8 µM
inactive: all other assays above

CCOC(C=C(C)CCC=C(C)C)OCC
active: [13] 31.2 µM | [15] 38.3 µM
inactive: all other assays above

O=c1cccc[nH]1
inactive: all assays above

CCN(CC)c1ccc(N=Nc2ccccc2)cc1
active: [9] 144 µM | [10] 7.22 µM | [11] 8.89 µM | [13] 3.99 µM | [14] 4.8 µM | [15] 8.12 µM | [19] 27.6 µM
not listed: [20]
inactive: all other assays above

F[Si-2](F)(F)(F)(F)F
not listed: [7]
inactive: all other assays above

OCC(F)(F)C(F)(F)C(F)(F)C(F)(F)C(F)(F)C(F)(F)CO
active: [13] 70.6 µM
not listed: [7]
inactive: all other assays above

CCC/C=C/CO
not listed: [10]
inactive: all other assays above

Brc1ccccn1
not listed: [10]
inactive: all other assays above

CCOC(=O)CCC(C)=O
not listed: [12]
inactive: all other assays above
